The record followed here is PubChem BioAssay (NCI).

The panel holds about 83,000 compounds, 20% with a hit somewhere; the sample as a whole holds those more often.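 Method: cells in 96-well plates; compound added at one concentration; 48 h incubation; percent growth measured; values under 10 scored active.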 The source made the active and inactive calls.

For one experiment, the system named is A549/ATCC NSCLC. Put plainly: NCI-60 one-dose screen, 48 h (100 = growth as untreated, 0 = no growth, -100 = all killed). As to conditions: 10 µM unless noted.
On to `O=C(c1cccc(C(=O)c2ccc3c4c(cccc24)C(=O)N(c2ccccc2)C3=O)c1)c1ccc2c3c(cccc13)C(=O)N(c1ccccc1)C2=O`, for which the growth is 103% (inactive).

Turning to `Cc1ccc[n+](CCC(N)=O)c1`, the growth is 93.7% (inactive).

As to `Cc1ccc2nc(N)nnc2c1`, the growth is 109% (inactive).

Take `CCOc1ccncc1[N+](=O)[O-]`: the growth is 97.5% (inactive).

As for `Oc1cc(O)c2c(c1)O[C@H](c1ccc(O)c(O)c1)[C@@H](O)C2`, the growth was 97% (inactive).

`Cn1c(=O)c2nc3c(=O)n(C)c(=O)n(C)c3nc2n(C)c1=O`: the growth is 126% (inactive).

Take `C=CCOc1ccc(Cl)cc1Cl`: the growth was 109% (inactive).

For `CCOC(=O)/C(O)=C(\C=N\C(=S)Nc1ccc(Cl)c(Cl)c1)C(=O)OCC`, the growth was 101% (inactive).

Regarding `CCOc1ccc(NC(=S)N2CCC(CCCC3CCN(C(=S)Nc4ccc(OCC)cc4)CC3)CC2)cc1`, the growth is 83.3% (inactive).

For `Clc1ccc(C(SCc2ccccc2)SCc2ccccc2)cc1`, the growth was 97.6% (inactive).

Take `CC(=O)C1C(=O)C(=O)N(c2ccc(Cl)c(Cl)c2)C1=O` (centres undefined): the growth was 113% (inactive).

As to `Cc1cc(Cl)cc(Cc2cc(Cl)cc(C)c2O)c1O`, the growth was 29% (inactive).

Take `c1ccc(Oc2c3ccccc3nc3ccccc23)cc1`: the growth was 34.1% (inactive).

Take `O=[N+]([O-])c1ccc2[nH]c(=S)n(/C=C(/c3ccc(Cl)cc3Cl)S(=O)(=O)Cc3ccc(Cl)cc3Cl)c2c1`: the growth is 83.3% (inactive).

On to `N#C/C(=C\c1ccc(C#N)cc1)C(=O)c1ccccc1`, for which the growth is 98.4% (inactive).

Turning to `COc1cc(OC)c(NC(=O)C(Sc2nc(C)cc(C)c2C#N)c2ccccc2)cc1Cl` (centres undefined), the growth was 92.6% (inactive).

For `O=c1nc(Nc2cccc(Cl)c2)oc2cc(Cl)oc(=O)c12`, the growth is 101% (inactive).

As to `C/C(O)=C(/C=N\C(=S)Nc1ccc(S(=O)(=O)Nc2nccs2)cc1)C(=O)Nc1ccccc1C`, the growth was 92.6% (inactive).

`CC(O)C(F)(F)C(F)(F)C(F)(F)F` (centres undefined): the growth is 110% (inactive).

`CCOP(=O)(NC(c1ccccc1)c1ccccc1)OCC`: the growth is 106% (inactive).

Consider `CC(=O)OCC1OC(n2cnc3c(=S)nc(N)[nH]c32)C(OC(C)=O)C1OC(C)=O` (centres undefined), for which the growth was 105% (inactive).

As for `CCCCn1cnc2c(=O)[nH]cnc21`, the growth was 107% (inactive).

Consider `O=C(NCc1ccccc1)/C(=C/c1ccccc1)NC(=O)c1ccccc1`, for which the growth is 85.4% (inactive).

As to `O=CNCCc1ccccc1`, the growth is 96.8% (inactive).

As to `COC1OC(C(COC(C)=O)OC(C)=O)C(OC(C)=O)C(OC(C)=O)C1OC(C)=O` (centres undefined), the growth is 106% (inactive).

For the compound `O=S(Cc1ccccc1)/C(=C/NC(=S)Nc1cc(Cl)ccc1Cl)c1ccccc1` (centres undefined), the growth was 96.8% (inactive).

With `Cc1c(Cl)cccc1N=C=S`, the growth is 90.4% (inactive).

In the case of `CC(=O)C1C(=O)C(=O)N(c2cccc([N+](=O)[O-])c2)C1=O` (centres undefined), the growth is 109% (inactive).

Take `CCOc1ccc2c(c1)c(C)cc(C)[n+]2CC`: the growth is 45.4% (inactive).

For `S=CN1CCCCC1`, the growth was 91.8% (inactive).

Take `Cc1nc(C)c(C(=O)O)cc1C(=O)O`: the growth is 116% (inactive).

With `Cc1cc(CC(=O)NCCO)n(CCO)c(=O)c1`, the growth is 94.1% (inactive).

As for `NC(CSSCC(N)C(=O)O)C(=O)O` (centres undefined), the growth was 36.7% (inactive).

With `C/C(O)=C(/C=N/C(=S)Nc1ccccc1)C(=O)Nc1ccccc1C`, the growth is 97.3% (inactive).

Take `CC(C)(C)[Si](C)(C)OCC1OC(n2cnc3c(N)ncnc32)CC1OS(C)(=O)=O` (centres undefined): the growth was 99.4% (inactive).

With `NNC(=O)N/N=C1\C(=O)N(c2nccs2)C(=O)C(=O)C1c1nc2ccccc2s1` (centres undefined), the growth is 75.8% (inactive).

On to `C(=C\c1ccncc1)/c1ccncc1`, for which the growth was 96.5% (inactive).

As for `CC(=O)NCNC(C)=O`, the growth is 96.7% (inactive).

Another experiment has as its system 786-0 renal. Described as above. The note with it: 10 µM unless noted.
Consider `O=C(c1cccc(C(=O)c2ccc3c4c(cccc24)C(=O)N(c2ccccc2)C3=O)c1)c1ccc2c3c(cccc13)C(=O)N(c1ccccc1)C2=O`, for which the growth was 106% (inactive).

On to `Cc1ccc[n+](CCC(N)=O)c1`, for which the growth is 94.4% (inactive).

`Cc1ccc2nc(N)nnc2c1`: the growth was 98.4% (inactive).

As to `CCOc1ccncc1[N+](=O)[O-]`, the growth was 106% (inactive).

With `Oc1cc(O)c2c(c1)O[C@H](c1ccc(O)c(O)c1)[C@@H](O)C2`, the growth is 106% (inactive).

As for `Cn1c(=O)c2nc3c(=O)n(C)c(=O)n(C)c3nc2n(C)c1=O`, the growth was 91.2% (inactive).

As to `C=CCOc1ccc(Cl)cc1Cl`, the growth was 104% (inactive).

On to `CCOC(=O)/C(O)=C(\C=N\C(=S)Nc1ccc(Cl)c(Cl)c1)C(=O)OCC`, for which the growth was 115% (inactive).

In the case of `Clc1ccc(C(SCc2ccccc2)SCc2ccccc2)cc1`, the growth is 111% (inactive).

For the compound `CC(=O)C1C(=O)C(=O)N(c2ccc(Cl)c(Cl)c2)C1=O` (centres undefined), the growth is 102% (inactive).

Turning to `Cc1cc(Cl)cc(Cc2cc(Cl)cc(C)c2O)c1O`, the growth is 14.9% (inactive).

As for `c1ccc(Oc2c3ccccc3nc3ccccc23)cc1`, the growth was 1.82% (active).

On to `O=[N+]([O-])c1ccc2[nH]c(=S)n(/C=C(/c3ccc(Cl)cc3Cl)S(=O)(=O)Cc3ccc(Cl)cc3Cl)c2c1`, for which the growth is 94.6% (inactive).

Regarding `N#C/C(=C\c1ccc(C#N)cc1)C(=O)c1ccccc1`, the growth is 94.2% (inactive).

With `COc1cc(OC)c(NC(=O)C(Sc2nc(C)cc(C)c2C#N)c2ccccc2)cc1Cl` (centres undefined), the growth was 73.6% (inactive).

For `O=c1nc(Nc2cccc(Cl)c2)oc2cc(Cl)oc(=O)c12`, the growth is 85.2% (inactive).

Regarding `C/C(O)=C(/C=N\C(=S)Nc1ccc(S(=O)(=O)Nc2nccs2)cc1)C(=O)Nc1ccccc1C`, the growth is 96.7% (inactive).

As for `CC(O)C(F)(F)C(F)(F)C(F)(F)F` (centres undefined), the growth was 102% (inactive).

As for `CCOP(=O)(NC(c1ccccc1)c1ccccc1)OCC`, the growth was 102% (inactive).

On to `CC(=O)OCC1OC(n2cnc3c(=S)nc(N)[nH]c32)C(OC(C)=O)C1OC(C)=O` (centres undefined), for which the growth is 66% (inactive).

With `CCCCn1cnc2c(=O)[nH]cnc21`, the growth is 105% (inactive).

Regarding `O=C(NCc1ccccc1)/C(=C/c1ccccc1)NC(=O)c1ccccc1`, the growth was 112% (inactive).

Take `O=CNCCc1ccccc1`: the growth is 102% (inactive).

With `COC1OC(C(COC(C)=O)OC(C)=O)C(OC(C)=O)C(OC(C)=O)C1OC(C)=O` (centres undefined), the growth is 107% (inactive).

On to `O=S(Cc1ccccc1)/C(=C/NC(=S)Nc1cc(Cl)ccc1Cl)c1ccccc1` (centres undefined), for which the growth is 102% (inactive).

Turning to `Cc1c(Cl)cccc1N=C=S`, the growth was 101% (inactive).

As for `CC(=O)C1C(=O)C(=O)N(c2cccc([N+](=O)[O-])c2)C1=O` (centres undefined), the growth was 96.8% (inactive).

For the compound `CCOc1ccc2c(c1)c(C)cc(C)[n+]2CC`, the growth was 79.4% (inactive).

Take `S=CN1CCCCC1`: the growth was 102% (inactive).

For the compound `Cc1nc(C)c(C(=O)O)cc1C(=O)O`, the growth is 112% (inactive).

Take `Cc1cc(CC(=O)NCCO)n(CCO)c(=O)c1`: the growth was 108% (inactive).

Take `C/C(O)=C(/C=N/C(=S)Nc1ccccc1)C(=O)Nc1ccccc1C`: the growth was 102% (inactive).

Consider `CC(C)(C)[Si](C)(C)OCC1OC(n2cnc3c(N)ncnc32)CC1OS(C)(=O)=O` (centres undefined), for which the growth is 103% (inactive).

As to `NNC(=O)N/N=C1\C(=O)N(c2nccs2)C(=O)C(=O)C1c1nc2ccccc2s1` (centres undefined), the growth is 118% (inactive).

In the case of `C(=C\c1ccncc1)/c1ccncc1`, the growth is 107% (inactive).

For `CC(=O)NCNC(C)=O`, the growth is 109% (inactive).
